Results on 98 molecules are retold here after PubChem BioAssay AID504329 (Southern Research Specialized Biocontainment Screening …, 2011).

In all, about 340,000 compounds went through this assay and about 1,000 (0.29%) were called active. No stated cut-off is given here; in the data, inconclusive means inhibition above about 27% without an active follow-up result; inactive means below that. These entries were drawn from the full list. Potency and affinity values are given separately.

This experiment in a line: NS1A inhibition, H1N1 influenza, cell based functional assay (AID 504329). To be noted: percent inhibition, at 12.5 µM, stronger effect = higher value.
As usually defined, the inhibition is the drop in the measured response relative to a control, in per cent. For `C=CCn1c(Sc2ccccc2)nc2c1c(=O)[nH]c(=O)n2C`, the inhibition is -6.06% (inactive).

Regarding `COc1ccc([C@H]2CC(=O)C=C(c3ccc(O)cc3)C2)cc1OC`, the inhibition was -4.89% (inactive).

`CN(C)c1ccc(/C=N/N2C(=O)c3ccccc3C2=O)cc1`: the inhibition was -9.49% (inactive).

Turning to `CN(C)c1ccc(C(=O)NN2C(=O)c3ccccc3C2=O)cc1`, the inhibition was -1.57% (inactive).

Turning to `CCc1ccc(-c2cc(C)no2)cc1S(=O)(=O)Nc1cc(C)on1`, the inhibition was 1.29% (inactive).

For the molecule `Cc1ccccc1-c1nc(CS(=O)CC(=O)NCCN2CCOCC2)c(C)o1` (stereo not drawn), the inhibition is -1.58% (inactive).

As to `Nc1ccccc1N=Nc1ccccc1N`, the inhibition is 18.4% (inactive).

For the molecule `CC(C)(C)C1=CC(O)(c2ccccc2)C=C(C(C)(C)C)C1=O`, the inhibition is -2.37% (inactive).

Consider `COc1cccc(NC(=O)COC(=O)c2ccco2)c1`, for which the inhibition is 7.2% (inactive).

Take `CCOc1cccc(CNCCCSc2ncccn2)c1`: the inhibition was 1.33% (inactive).

Take `O=C(O)c1cccc2cccc(-c3c4ccc(=O)c(O)c-4oc4c(O)c(O)ccc34)c12`: the inhibition was 13% (inactive).

In the case of `O=C1c2ccccc2C(=O)c2c1ccc(O)c2O`, the inhibition was 17.2% (inactive).

For the molecule `Cc1ccc(OCCNC(=O)C2CC(=O)N(Cc3ccccc3)C2)cc1` (stereo not drawn), the inhibition was 4.88% (inactive).

Turning to `CC1CCN(S(=O)(=O)c2ccccc2[N+](=O)[O-])CC1`, the inhibition was 16.9% (inactive).

Turning to `CC1CCN(CC(O)COc2ccc(-c3ccccc3)cc2)CC1` (stereo not drawn), the inhibition was 19.9% (inactive).

For the molecule `CN1CCN(c2ccc(N)c(N3CCN(C)CC3)c2)CC1`, the inhibition is 17.9% (inactive).

In the case of `Cc1nn(-c2cc(N3CCCCC3)ccc2N)c(=O)c2ccccc12`, the inhibition is 2.92% (inactive).

In the case of `O=C(C[C@@H]1C/C=C\C[C@@H](Cc2ccc(F)cc2)C(=O)OCCNC1=O)NCCO`, the inhibition was 0.47% (inactive).

As for `O=C1Nc2ccc(Br)cc2C12OCCO2`, the inhibition is -14.6% (inactive).

On to `CCOc1ccc(C(=O)NCc2ccc3c(c2)OCO3)cc1OCC`, for which the inhibition was -1.8% (inactive).

Regarding `O=C(COC(=O)c1ccc[nH]c1=O)NC1CCCCCCC1`, the inhibition was -1.92% (inactive).

Take `FC(F)(F)c1cc(C(F)(F)F)c2ccc(Oc3ccccc3)nc2n1`: the inhibition is -1.17% (inactive).

As to `N#CC(c1ccc(Cl)cc1)c1ccc2c(C(F)(F)F)cc(C(F)(F)F)nc2n1` (stereo not drawn), the inhibition was 21.3% (inactive).

Take `Cc1ccc(/C=N/Nc2ccc3c(C(F)(F)F)cc(C(F)(F)F)nc3n2)cc1`: the inhibition was -11.1% (inactive).

For `N#CC(c1cccc(Cl)c1)c1ccc2c(C(F)(F)F)cc(C(F)(F)F)nc2n1` (stereo not drawn), the inhibition was 20.9% (inactive).

As for `O=C(C1=C[C@H](c2ccc3c(c2)OCO3)C[C@H](OCCCCO)O1)N1CCOCC1`, the inhibition was -1.7% (inactive).

Take `O=C(c1cc2cc(F)ccc2[nH]1)N1CCCC(Nc2ccc(F)cc2)C1` (stereo not drawn): the inhibition was 9.28% (inactive).

Consider `CC(C)c1ccc(S(=O)(=O)/N=C2\C=C(NS(=O)(=O)c3ccccc3)C(=O)c3ccccc32)cc1`, for which the inhibition is 14.3% (inactive).

On to `CCc1ccc(S(=O)(=O)/N=C2\C=C(NS(=O)(=O)c3ccccc3)C(=O)c3ccccc32)cc1`, for which the inhibition is 11.2% (inactive).

Take `CCc1ccc(S(=O)(=O)/N=C2\C=C(Nc3ccc(C(=O)O)cc3)C(=O)c3ccccc32)cc1`: the inhibition is 25.1% (inactive).

As for `CC(C)(C)c1ccc(S(=O)(=O)/N=C2\C=C(NS(=O)(=O)c3ccccc3)C(=O)c3ccccc32)cc1`, the inhibition is 11.3% (inactive).

Turning to `Cc1ccc(S(=O)(=O)Nc2c(NC3CCCCC3)c3ccccc3oc2=O)c(C)c1`, the inhibition is 0.02% (inactive).

For the molecule `Cc1ccn(CCC(=O)N2CCCC(CCC(=O)N3CCN(c4ccccn4)CC3)C2)n1` (stereo not drawn), the inhibition was -2.86% (inactive).

Take `Cc1cc(C)c(NC(=O)CNC(=O)COC(=O)CNC(=O)c2ccc(Cl)cc2Cl)c(C)c1`: the inhibition was -0.98% (inactive).

Turning to `CCOC(=O)N1CCC(NS(=O)(=O)c2cc(Br)cc3c2N(C(=O)CC)CC3)CC1`, the inhibition is 7.36% (inactive).

For `Cc1cccc(C)c1Nc1c(-c2ccccn2)nc2ccccn12`, the inhibition was 29.7% (inactive).

`Cc1ccc(Nc2c(-c3ccccn3)nc3cc(C)ccn23)cc1`: the inhibition was 53% (inactive).

`Cc1ccn2c(Nc3ccccc3)c(-c3ccccn3)nc2c1`: the inhibition is -0.92% (inactive).

As for `Cc1ccccc1Nc1c(-c2ccccn2)nc2c(C)cccn12`, the inhibition is -0.06% (inactive).

For the molecule `CCOC(=O)CN(C(=O)c1snc(C(N)=O)c1N)C(C(=O)NC1CCCCC1)c1ccc(F)cc1` (stereo not drawn), the inhibition is 1.16% (inactive).

On to `COc1ccc(C(=O)N/C(=C\c2cn(C)c3ccccc23)C(=O)NCCCn2ccnc2)cc1OC`, for which the inhibition is 4.02% (inactive).

Turning to `O=C(NCCc1ccc(Cl)cc1)C(=O)c1c[nH]c2ccccc12`, the inhibition was -31.4% (inactive).

For the molecule `O=C(Nc1ccc(N2CCOCC2)cc1)C1CCCCN1S(=O)(=O)c1ccccc1` (stereo not drawn), the inhibition is -25.6% (inactive).

Turning to `c1cc(CNCCN2CCNCC2)ccn1`, the inhibition is -2.65% (inactive).

On to `c1ccc(CN2CCNCC2)nc1`, for which the inhibition was 2.99% (inactive).

As for `CN(CCCNC(=O)CCC(=O)N1CCOc2ccc(Cl)cc21)Cc1ccccc1`, the inhibition was 3.8% (inactive).

On to `O=C(CN1C(=O)NC2(CCc3ccccc32)C1=O)c1cccs1` (stereo not drawn), for which the inhibition is -5.04% (inactive).

As for `COc1ccc(CCN=Cc2ccccc2O)cc1OC`, the inhibition was -18.6% (inactive).

As to `COc1ccc(/C=N/Nc2nnc(Cc3ccc(OC)c(OC)c3)c(=O)[nH]2)cc1OC`, the inhibition is -2.26% (inactive).

On to `COc1ccc(Cc2nnc(SC)[nH]c2=O)cc1OC`, for which the inhibition is -0.91% (inactive).

Take `COc1ccccc1/C=N/Nc1nc(C)cc(C)n1`: the inhibition was -18.3% (inactive).

On to `COc1ccc(Cc2nccc3cc(OC)c(OC)cc23)cc1OC`, for which the inhibition is 0.89% (inactive).

In the case of `COc1ccc(/C=N/Nc2nnc(Cc3ccc(OC)c(OC)c3)c(=O)[nH]2)cc1`, the inhibition is 12.1% (inactive).

Take `CCc1ccc2[nH]c3nc(N/N=C/c4ccc(O)cc4O)nnc3c2c1`: the inhibition was 1.89% (inactive).

On to `COc1ccc(Cc2nc3ccccc3n2CC(=O)N/N=C/c2ccc(C)cc2O)cc1OC`, for which the inhibition was 1.09% (inactive).

For the molecule `COc1ccc(NC2c3ccccc3C(=O)N2c2ccccn2)cc1Cl` (stereo not drawn), the inhibition was 25% (inactive).

With `Cn1c(=O)c(=O)n(C)c2cc(S(=O)(=O)NCc3ccc(Cl)cc3)ccc21`, the inhibition is -12% (inactive).

`O=C(CSc1ccccc1)NNC(=O)c1ccncc1`: the inhibition is -1.89% (inactive).

In the case of `CC(C)CC(=O)Nc1nnc(S(=O)(=O)Nc2ccccc2)s1`, the inhibition is 0.61% (inactive).

Consider `CCCCn1c(=O)[nH]c(=O)c2c1nc(-c1ccccc1OC(F)F)n2C`, for which the inhibition was -2.54% (inactive).

With `Cc1ccc(NCC(=O)N/N=C/c2cccn2C)cc1`, the inhibition is 1.43% (inactive).

For the molecule `Cc1cc(N2CCN(CC(O)C(F)(F)F)CC2)c2ccccc2n1` (stereo not drawn), the inhibition was 15.7% (inactive).

As for `CCC(CO)Oc1cc(NCc2cccc(C(F)(F)F)c2)c2ncn(C(C)C)c2c1` (stereo not drawn), the inhibition was -6.24% (inactive).

In the case of `COCCN(CC1CCCN(C2Cc3ccccc3C2)C1)C(=O)CCC(C)=O` (stereo not drawn), the inhibition was -22.6% (inactive).

For `CN(CC(=O)Nc1ccc(Cl)cc1F)C1=NS(=O)(=O)c2ccccc21`, the inhibition is 5.4% (inactive).

For the molecule `COc1ccc(S(=O)(=O)Nc2ccc(NC(C)=O)cc2)cc1[N+](=O)[O-]`, the inhibition is 9.65% (inactive).

As for `COc1cc(CNc2ccc(N3CCCC3)cc2)cc(Cl)c1OC`, the inhibition is 21.3% (inactive).

For `Clc1ccc(CNc2ccc(N3CCN(Cc4ccccc4)CC3)cc2)cc1`, the inhibition was 20.5% (inactive).

In the case of `CCOc1c(Cl)cc(CNc2ccc(N3CCCC3)cc2)cc1OC`, the inhibition is 15.9% (inactive).

In the case of `CCOc1ccc(CNc2ccc(N3CCCC3)cc2)cc1`, the inhibition was 21.7% (inactive).

With `COc1ccc(C(=O)Nc2ccc(N3CCN(C(=O)C(C)C)CC3)cc2)cc1[N+](=O)[O-]`, the inhibition is -5.48% (inactive).

Turning to `CCOC(=O)C1CCCN(CCC(=O)Nc2ccc(F)c(F)c2)C1` (stereo not drawn), the inhibition was -6.65% (inactive).

Regarding `c1ccc(CSC2=NCCCN2)cc1`, the inhibition was 5.1% (inactive).

As to `Cc1ccc(NC(=O)CSc2nc3ccccc3c(=O)n2CCCC(=O)N2CCCC2)cc1`, the inhibition is -0.44% (inactive).

As to `CCN(CC)c1ccc(/C=C2/C(=O)ON=C2C)cc1`, the inhibition was 22.3% (inactive).

Regarding `CC1=NN(c2cccc(F)c2)C(=O)/C1=C/c1ccc(N(C)C)cc1`, the inhibition was 15.2% (inactive).

In the case of `COc1ccc(NC(=O)CN(C)CC(=O)NCCc2ccc(F)cc2)cc1`, the inhibition was -13.6% (inactive).

For `COCCN(Cc1cc2cccc(C)c2n2nnnc12)C(=O)C(F)(F)F`, the inhibition is -4.57% (inactive).

`CN(CCc1cn[nH]c1)Cc1nc(Cc2ccccc2)no1`: the inhibition was 3.23% (inactive).

Regarding `Oc1c(CN2CCOCC2)cc(-c2ccccc2)cc1CN1CCOCC1`, the inhibition is 9.91% (inactive).

On to `Oc1c(CN2CCOCC2)cc(CN2CCOCC2)cc1CN1CCOCC1`, for which the inhibition was -23.8% (inactive).

As for `O=C(Oc1c(CN2CCOCC2)cc(Cl)c2cccnc12)c1ccccc1`, the inhibition was -7.41% (inactive).

As for `COc1cc(OC)cc(C(=O)Oc2c(CN3CCOCC3)cc(Cl)c3cccnc23)c1`, the inhibition is -7.03% (inactive).

`COc1ccc(CN2CCN(C)CC2)cc1OCc1ccccc1`: the inhibition is 0.12% (inactive).

Take `CN1CCN(Cc2ccc(OCc3ccccc3)cc2)CC1`: the inhibition is -2.13% (inactive).

In the case of `O=C(Oc1c(CN2CCOCC2)cc(Cl)c2cccnc12)c1ccccc1Cl`, the inhibition was 13.5% (inactive).

Take `COc1ccc(C(=O)Oc2c(CN3CCOCC3)cc(Cl)c3cccnc23)cc1`: the inhibition was 6.29% (inactive).

`CC(/C=C1\SC(=S)N(CCC(=O)Nc2nc(C)cs2)C1=O)=C\c1ccccc1`: the inhibition was -4.32% (inactive).

For the molecule `COc1ccc(/C=C/c2nc(C)c(-c3ccccc3)c(=O)[nH]2)cc1OC`, the inhibition was 2.31% (inactive).

On to `CCOc1ccc(C2=CSC3=NCCN23)cc1[N+](=O)[O-]`, for which the inhibition was -15.6% (inactive).

For the molecule `CCOc1ccc(NC(=S)Nc2ccc(OCc3ccccc3)cc2)cc1`, the inhibition was 22% (inactive).

Take `CCCc1c(C(=O)Nc2ccc(F)cc2F)cnn1-c1ccccc1`: the inhibition is 2.03% (inactive).

As for `CC(C)Oc1cccnc1N(C)C1CCN(Cc2ccccc2)CC1`, the inhibition is 7.67% (inactive).

As for `COc1cc(CN2CCCCC2)ccc1OCc1ccccc1`, the inhibition was -0.75% (inactive).

Consider `Oc1c(CNc2ccccc2)cc(COCc2ccccc2)c2cccnc12`, for which the inhibition was -1.39% (inactive).

As for `c1ccc(COc2cccc(CN3CCCCC3)c2)cc1`, the inhibition is 4.44% (inactive).

`OC(COCc1ccccc1)CN1CCCC1` (stereo not drawn): the inhibition is -16.3% (inactive).

In the case of `COc1cc(C(=O)N(C)C2CCCN(Cc3ccccc3F)C2)cc(OC)c1OC` (stereo not drawn), the inhibition was -3.71% (inactive).
